Our source for the Potency and viability (% of DMSO) values is PubChem BioAssay (NCATS).

Results filed as inconclusive are left out. Calls of active or inactive are those of the source. The call rests on the fitted dose curve; in most records, active means well fitted curve in the direction sought with a large enough effect; inconclusive means small, poorly fitted or top-dose-only effect, or another doubt; inactive means no such curve, though single readings can be large; an effect the other way counts as inactive or inconclusive. Residues, ends and D or L forms follow the SMILES beside them. *: point of attachment. Cbz = O=C(OCc1ccccc1)*

The nature of assay [1]: Quantitative High-Throughput drug screen in 47 multiple myeloma cell lines against the NCATS MIPE library collection: Karpas620_DSMZ cell viability assay (AID 1918959). Further: nearly all actives have a fitted effect of over 30% in size. The procedure, abridged: (§1)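 We plated 500 myeloma cells per well, pinned in MIPE 4.0 compounds, and incubated for 48 hours at 37C. ATP was then quantified with CellTiter-Glo, with DMSO and media-only wells defining 100% and 0%.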

A short description of assay [2]: Quantitative High-Throughput drug screen in 47 multiple myeloma cell lines against the NCATS MIPE library collection: KMM1_JCRB cell viability assay (AID 1918960). Further: nearly all actives have a fitted effect of over 30% in size. Put shortly:
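Cell viability inhibition in this qHTS is measured via ATP content (CellTiter-Glo) after 48 h drug exposure at 37 °C. Wells hold 500 cells; DMSO-treated wells define 100% and medium-only wells 0%.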

Assay [3] is described as follows: Quantitative High-Throughput drug screen in 47 multiple myeloma cell lines against the NCATS MIPE library collection: KHM11_PLB cell viability assay (AID 1918962). Further: nearly all actives have a fitted effect of over 35% in size. Put shortly:
as §1

Assay [4] is described as follows: Quantitative High-Throughput drug screen in 47 multiple myeloma cell lines against the NCATS MIPE library collection: JIM3_ECACC cell viability assay (AID 1918963; further: nearly all actives have a fitted effect of over 35% in size). The procedure, abridged:
as §1

Assay [5] can be described thus: Quantitative High-Throughput drug screen in 47 multiple myeloma cell lines against the NCATS MIPE library collection: JIM1_ECACC cell viability assay (AID 1918964). Put shortly:
(§2)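 Inhibition of cell viability is measured here. Each line was plated at 500 cells per well, treated with MIPE 4.0 drugs, kept 48 hours at 37C, then assayed for ATP content by CellTiter-Glo luminescence.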

Assay [6] can be described thus: Quantitative High-Throughput drug screen in 47 multiple myeloma cell lines against the NCATS MIPE library collection: INA6_PLB cell viability assay (AID 1918965; further: nearly all actives have a fitted effect of over 55% in size). Put shortly: (§3)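 Viability readout: CellTiter-Glo luminescence following 5 min room-temperature incubation with reagent. Prior exposure: 48 h, 37C, humidified 5% CO2, 500 cells per well.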
Assay [7] in a line: Quantitative High-Throughput drug screen in 47 multiple myeloma cell lines against the NCATS MIPE library collection: JJN3_DSMZ cell viability assay (AID 1918966; further: nearly all actives have a fitted effect of over 50% in size). The procedure, abridged: as §2
Assay [8] is described as follows: Quantitative High-Throughput drug screen in 47 multiple myeloma cell lines against the NCATS MIPE library collection: H1112_PLB cell viability assay (AID 1918967; further: nearly all actives have a fitted effect of over 30% in size). Put shortly:
as §2

The nature of assay [9]: Quantitative High-Throughput drug screen in 47 multiple myeloma cell lines against the NCATS MIPE library collection: Karpas25_ECACC cell viability assay (AID 1918968; further: nearly all actives have a fitted effect of over 35% in size). Put shortly:
as §2

A short description of assay [10]: Quantitative High-Throughput drug screen in 47 multiple myeloma cell lines against the NCATS MIPE library collection: KMS27_JCRB cell viability assay (AID 1918970). Further: nearly all actives have a fitted effect of over 30% in size. Particulars: KMS27 myeloma cells, CellTiter-Glo ATP viability, 48 h; viability (% of DMSO): at 45.8 µM (top of the series). The procedure, abridged: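 KMS27_JCRB myeloma cells, 500 per well, exposed 48 h at 37 C, 5% CO2 to MIPE 4.0 compounds. Viability from ATP by CellTiter-Glo luminescence, normalized to DMSO (100%) and medium-only (0%) wells.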

Assay [11] can be described thus: Quantitative High-Throughput drug screen in 47 multiple myeloma cell lines against the NCATS MIPE library collection: KMS12BM_JCRB cell viability assay (AID 1918971). Further: nearly all actives have a fitted effect of over 35% in size. The procedure, abridged:
(§4)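 Relative luminescence from CellTiter-Glo served as the viability signal, referenced to DMSO-treated (100%) and cell-free medium (0%) controls. Treatment lasted 48 hours at 37C with 500 cells per well.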

The nature of assay [12]: Quantitative High-Throughput drug screen in 47 multiple myeloma cell lines against the NCATS MIPE library collection: KMS12PE_JCRB cell viability assay (AID 1918972). Further: nearly all actives have a fitted effect of over 30% in size. Put shortly: as §3
The nature of assay [13]: Quantitative High-Throughput drug screen in 47 multiple myeloma cell lines against the NCATS MIPE library collection: KMS26_JCRB cell viability assay (AID 1918975). Further: nearly all actives have a fitted effect of over 45% in size. The procedure, abridged:
as §4

The nature of assay [14]: Quantitative High-Throughput drug screen in 47 multiple myeloma cell lines against the NCATS MIPE library collection: MMM1_PLB cell viability assay (AID 1918976). Further: nearly all actives have a fitted effect of over 35% in size. The procedure, abridged: (§5)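 Cells were exposed to library compounds for 48 hours, after which ATP was measured by CellTiter-Glo. Signal was taken as median relative luminescence units.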
A short description of assay [15]: Quantitative High-Throughput drug screen in 47 multiple myeloma cell lines against the NCATS MIPE library collection: MOLP8_DSMZ cell viability assay (AID 1918977). Further: nearly all actives have a fitted effect of over 45% in size. Put shortly:
as §5

The nature of assay [16]: Quantitative High-Throughput drug screen in 47 multiple myeloma cell lines against the NCATS MIPE library collection: NCIH929_DSMZ cell viability assay (AID 1918978). Further: nearly all actives have a fitted effect of over 35% in size. Put shortly:
as §5

The nature of assay [17]: Quantitative High-Throughput drug screen in 47 multiple myeloma cell lines against the NCATS MIPE library collection: OCIMY1_PLB cell viability assay (AID 1918979). Further: nearly all actives have a fitted effect of over 35% in size. Put shortly: as §5
Assay [18] in a line: Quantitative High-Throughput drug screen in 47 multiple myeloma cell lines against the NCATS MIPE library collection: Karpas417_ECACC cell viability assay (AID 1918961). Particulars: Karpas417 myeloma viability, CellTiter-Glo ATP luminescence, 48 h; viability (% of DMSO): at 45.8 µM (top of the series). Put shortly:
as §3

A short description of assay [19]: Quantitative High-Throughput drug screen in 47 multiple myeloma cell lines against the NCATS MIPE library collection: KMS20_JCRB cell viability assay (AID 1918973). Further: nearly all actives have a fitted effect of over 45% in size. Put shortly: as §2
Assay [20] is described as follows: Quantitative High-Throughput drug screen in 47 multiple myeloma cell lines against the NCATS MIPE library collection: KMS21BM_JCRB cell viability assay (AID 1918974). Particulars: ATP luminescence, 48 h; viability: at 45.8 µM (top of the series). The procedure, abridged: as §2
Potency means the concentration at half of the fitted maximal effect.

As for `CC(C)C[C@@H](C=O)NC(=O)[C@H](CC(C)C)NC(=O)[C@H](CC(C)C)NC(=O)OCc1ccccc1` (Cbz-Leu-Leu-Leu-aldehyde), the Potency in [1] was 148 nM (active); in assay [2], 83.3 nM (active); in assay [3], 187 nM (active); in assay [4] it was 526 nM (active); in assay [5], 209 nM (active); in [6] it was 148 nM (active). Further, the Potency in assay [7] was 469 nM (active); in assay [8] it was 264 nM (active); in [9] it was 235 nM (active); in assay [10] it was 166 nM (active); in assay [11], 469 nM (active); in assay [12], 105 nM (active). Also, the Potency in assay [13] was 590 nM (active); in assay [14], 2350 nM (active); in assay [15] it was 469 nM (active); in assay [16] it was 118 nM (active); in [17], 332 nM (active).

Regarding `Cc1cc(O)c2c(c1)C(=O)c1cccc(O)c1C2=O`, the Potency entry in [1], in assay [2], in [4], in [6], in assay [7] and in assay [8] was “inactive” in each case. For the same compound, the Potency result in assay [9], in assay [13], in [15], in assay [16] and in assay [17] was “inactive” each time. In assay [18], the viability (% of DMSO) was 136% (active).

On to `CN(C)CC(=O)N1CCC(c2ccc(NC(=O)c3ncc(C#N)[nH]3)c(C3=CCCCC3)c2)CC1`, for which the Potency result in assay [1], in [2] and in assay [11] was “inactive” each time. Further, the Potency in [18] is 2350 nM (active); in assay [3], 20900 nM (active); in assay [5], 5260 nM (active); in assay [6] it was 14800 nM (active); in assay [8], 18700 nM (active); in assay [12], 5260 nM (active). Further, the Potency is 13200 nM (active) in [19], 5260 nM (active) in assay [15] and 16600 nM (active) in assay [16].

Consider `C=CCNC1=C2C[C@@H](C)C[C@H](OC)[C@@H](O)[C@@H](C)C=C(C)[C@H](OC(N)=O)[C@@H](OC)C=CC=C(C)C(=O)NC(=CC1=O)C2=O`, for which the Potency in [1] is 1870 nM (active); in assay [2], 148 nM (active); in assay [3] it was 590 nM (active); in assay [4] it was 2640 nM (active); in assay [5] it was 662 nM (active); in [6] it was 209 nM (active). Moreover, the Potency is 332 nM (active) in [7]; 14800 nM (active) in [8]; 1480 nM (active) in assay [9]; 105 nM (active) in assay [10]; 469 nM (active) in assay [11]; 83.3 nM (active) in [12]. For the same compound, the Potency is 1 nM (active) in [19]; 2350 nM (active) in assay [13]; 264 nM (active) in [15]; 1180 nM (active) in assay [16]; 1050 nM (active) in assay [17].

With `O=C1NC(=O)C(=Cc2ccc3nccc(-c4ccncc4)c3c2)S1`, the Potency is 296 nM (active) in assay [1]; 132 nM (active) in [2]; 46.9 nM (active) in [3]; 296 nM (active) in assay [4]; 29.6 nM (active) in assay [5]; 148 nM (active) in [6]. Further, the Potency is 93.5 nM (active) in [7]; 1050 nM (active) in [8]; 29.6 nM (active) in [9]; 29.6 nM (active) in assay [10]; 332 nM (active) in [11]; 166 nM (active) in [20]. Also, the Potency in assay [13] was 187 nM (active); in assay [14] it was 235 nM (active); in [15], 166 nM (active); in assay [16], 29.6 nM (active); in assay [17] it was 235 nM (active).

As to `CC(C)Oc1ccc(C(=O)N[C@H](CNC(=O)CN(C)C)Cc2ccc(-c3cn4cccc([C@H](C)O)c4n3)cc2)cc1Cl`, the Potency in assay [1] was 187 nM (active); in [2], 209 nM (active); in [4], 209 nM (active); in assay [6], 74.3 nM (active); in assay [9] it was 132 nM (active); in assay [10], 833 nM (active). In addition, the Potency is 743 nM (active) in assay [11], 469 nM (active) in [12], 235 nM (active) in [19] and 2640 nM (active) in assay [17]. The Potency result in assay [18] and in [7] was “inactive” throughout.
